Experimental findings from PubChem BioAssay AID2685 (National Center for Advancing Translational Sciences (NCATS), 2010) are described below.

Among all 320,000 compounds or so, about 2,100 (0.66%) were called active. About 53% were inconclusive and are not listed. Calls follow the shape of the dose curve; as a rule, active = well fitted inhibition curve with a large enough effect in the signal ratio, with a control signal flat (not every such curve was filed as active); inconclusive = small, poorly fitted or top-dose-only effect, or effect the other way, or a change in a side signal; inactive = flat fitted curve, though single readings scatter; the % refers to the signal ratio. This excerpt belongs to a sample that is enriched for actives.
Potency is read from the fitted curve at half-maximal effect.

This experiment is described as follows: qHTS Assay for Lipid Storage Modulators in Drosophila S3 Cells.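 As to cell number change: cells counted by Cell Tracker Red CMTPX staining in the red channel.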 As to lipid storage change, negative = inhibition: % is scaled to controls: 0 for no effect and ±100 for the full control effect. Conditions: BODIPY lipid droplet fluorescence, 18-24 h, cells fed with added oleic acid; cell number change: measured here: cell count max response; series mostly up to 46.1 µM; lipid storage change, negative = inhibition: at the top concentration. The method in brief: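 Drosophila S3 cells loaded with oleic acid (400 uM, as added) and compounds at several concentrations; lipid droplets imaged by 488-nm laser-scanning cytometry, 500–530 nm intensity and object ratio to cell channel. Percent activity normalized to 20 uM Triacsin C.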
(In general: qHTS replaces the single test concentration by a dilution series.)
As for `CCCCCCCCCCCCS[C@H]1CS(=O)(=O)C[C@@H]1O`, the “lipid storage change, negative = inhibition” value is -11.5% (inactive) and the cell number change is -8.76%.
As to `CCc1c(C)sc(NC(=O)c2cccs2)c1C#N`, the “lipid storage change, negative = inhibition” value was -1.11% (inactive) and the cell number change was determined as -15.6%.
For the compound `O=C1CNC(=O)N1CC(=O)N1CCCc2ccccc21`, the Potency is 29.1 µM (active) and the cell number change is -34.5%.
As for `Cc1ccc(OCC(=O)OCC(=O)Nc2sccc2C(N)=O)cc1C`, the “lipid storage change, negative = inhibition” value was 4.32% (inactive) and the cell number change was determined as -3.96%.
In the case of `COc1ccc(-c2c(=O)n(OCc3nc4ccccc4[nH]3)c3ccccc3[n+]2[O-])cc1`, the “lipid storage change, negative = inhibition” value is 6.71% (inactive) and the cell number change came out at 2.91%.
With `NC1=NCc2ccccc21`, the Potency is 18.4 µM (active) and the cell number change is -13%.
As to `Cc1ccc(S(=O)(=O)C2(C(=O)N3CCN(c4ccccc4F)CC3)CC2)cc1`, the Potency is 0.731 µM (active) and the cell number change was -5.26%.
On to `COCC(C)n1c(C)cc(C(=O)COC(=O)CN=C2NS(=O)(=O)c3ccccc32)c1C` (stereo not drawn), for which the “lipid storage change, negative = inhibition” value is -7.81% (inactive) and the cell number change came to 10.7%.
With `Cc1ccc(S(=O)(=O)c2c(O)c3ccc(C(=O)O)cc3[nH]c2=O)cc1`, the Potency is 11.6 µM (active) and the cell number change is -5.9%.
For `COCCNC(=O)CN(C(=O)Cn1nnc2ccccc21)c1ccc(C)c(F)c1`, the “lipid storage change, negative = inhibition” value is 9.15% (inactive) and the cell number change is -2.04%.
In the same order, the values of `CCS(=O)(=O)Nc1ccc(C2=NN(S(=O)(=O)c3ccc(F)cc3)C(c3ccco3)C2)cc1` (stereo not drawn) are -3.66% (inactive) and 4.44%.
In the case of `Cc1ccsc1C=Nc1ccc(O)cc1`, the outcome was inactive and the cell number change is -20.6%.
The corresponding values for `COc1ccccc1C(CC(=O)Nc1ccc(C)c(C)c1)c1ccc(OC(C)C)cc1` (stereo not drawn) are “inactive” and 11.9%.
`COc1cccc2oc3ccc(C#Cc4ccccn4)cc3c(=O)c12`: the Potency is 0.731 µM (active) and the cell number change is -5.09%.
As to `CCOCCCNc1nc2c(C)cccn2c(=O)c1/C=C1\SC(=S)N(C(C)CC)C1=O` (stereo not drawn), the Potency was 0.461 µM (active) and the cell number change was 29.9%.
In the case of `CCCCCCSc1ccc([C@@H]2[C@H]3C(=O)N(C)C(=O)[C@H]3[C@]3(C(=O)OC)CCCCN23)cc1`, the Potency was 20.6 µM (active).
For the compound `Cn1cc(/C=C/C(=O)N2CCCC(C(=O)c3cccc4ccccc34)C2)cn1` (stereo not drawn), the “lipid storage change, negative = inhibition” value is -4.39% (inactive) and the cell number change was 8.66%.
Take `CCOC(=O)c1ccc(NC(=O)c2nc[nH]c2C(=O)N2CCc3ccccc3C2)cc1`: the “lipid storage change, negative = inhibition” value is 13.6% (inactive) and the cell number change stood at 9.14%.
With `O=[N+]([O-])c1ccccc1/C=N\N1CCN(c2ccccc2)CC1`, the “lipid storage change, negative = inhibition” value was -22% (inactive) and the cell number change was 0.964%.
Take `Cc1cc(=O)n2nc(N3CCCC3C(=O)NCCCN3CC(C)CC(C)C3)sc2n1` (stereo not drawn): the Potency is 5.17 µM (active) and the cell number change was -13.9%.
With `COC(=O)c1ccc2c(=O)n(CCCCCC(=O)O)c(=S)[nH]c2c1`, the “lipid storage change, negative = inhibition” value was 5.22% (inactive) and the cell number change is 9.06%.
Consider `Cc1ccc(NC(NC(=O)c2cccs2)C(Cl)(Cl)Cl)cc1C` (stereo not drawn), for which the “lipid storage change, negative = inhibition” value is -13% (inactive) and the cell number change came out at 4.44%.
Regarding `Cn1cccc1C(=O)OCC(=O)Nc1cc(C(C)(C)C)nn1-c1ccccc1`, the “lipid storage change, negative = inhibition” value is 2.46% (inactive) and the cell number change is 10.4%.
As for `Cc1c2ccccc2nc2c(F)c(N(C)C)c(F)c(F)c12`, the “lipid storage change, negative = inhibition” value was -15.5% (inactive) and the cell number change is -4.76%.
The corresponding values for `Cc1cccc(NC(=O)NC(C)C(c2ccccc2)N2CCN(C)CC2)c1` (stereo not drawn) are 4.89% (inactive) and -13.4%.
In the same order, the values of `Cc1cc(-n2c(C)cc(C(=O)COc3ccc([N+](=O)[O-])cc3)c2C)no1` are -9.66% [at 9.22 µM] (inactive) and -1.97%.
In the same order, the values of `COC(=O)C1Cc2c([nH]c3ccccc23)CN1C(C)=O` (stereo not drawn) are 2.74% (inactive) and 2.42%.
For the compound `CC(C)c1onc(C(=O)N2CCOCC2)c1[N+](=O)[O-]`, the call was inactive and the cell number change is -0.564%.
As for `Cc1ccc(NC(=O)C(C)OC(=O)COc2cccc(C(F)(F)F)c2)cc1` (stereo not drawn), the “lipid storage change, negative = inhibition” value was 4.89% (inactive) and the cell number change is 3.29%.
For the compound `O=C(CSc1nc2ccccc2[nH]1)NCC1CCCO1` (stereo not drawn), the “lipid storage change, negative = inhibition” value was -1.44% (inactive) and the cell number change came out at 1.54%.
As to `O=C1OCc2ccc(NC(=O)c3ccccc3C(=O)O)cc21`, the “lipid storage change, negative = inhibition” value was -11.6% (inactive) and the cell number change was 2.9%.
Regarding `Cn1c(C(=O)O)cc2c(=O)n3ccccc3nc21`, the “lipid storage change, negative = inhibition” value was -0.14% (inactive) and the cell number change was 3.26%.
The corresponding values for `COc1ccc(N2C(=O)CC(NC3CCCCNC3=O)C2=O)cc1` (stereo not drawn) are -4.85% (inactive) and 5.19%.
The corresponding values for `CC(=O)NC(c1cccs1)c1cc(Br)c2cccnc2c1O` (stereo not drawn) are 10.4% (inactive) and 16.4%.
The corresponding values for `COCCNC(=O)CCCn1c(=O)c2cc(OC)c(OC)cc2n(CC(=O)c2ccc(Cl)cc2)c1=O` are -0.141% (inactive) and -4.78%.
Take `Cc1nc([N+](=O)[O-])c(SCC(N)=O)n1Cc1ccccc1`: the “lipid storage change, negative = inhibition” value is -0.96% (inactive) and the cell number change stood at 11.1%.
Consider `CC(=O)c1nnn(-c2ccccc2C#N)c1C`, for which the “lipid storage change, negative = inhibition” value is -0.571% (inactive) and the cell number change stood at 25.6%.
`COc1ccc(S(=O)(=O)Oc2ccccc2C(=S)N2CCOCC2)cc1`: the Potency was 1.46 µM (active) and the cell number change is -29.9%.
As for `Cc1c(N(C(=O)c2cnccn2)C2(C(=O)NC3CCCC3)CCCCC2)c(=O)n(-c2ccccc2)n1C`, the “lipid storage change, negative = inhibition” value was -2.91% (inactive) and the cell number change came out at -4%.
As to `CC(=O)Nc1sc(NC(=O)c2ccc([N+](=O)[O-])cc2)nc1-c1cccs1`, the “lipid storage change, negative = inhibition” value is -6.26% (inactive) and the cell number change is 7.62%.
As for `O=C(NCc1ccc2c(c1)OCO2)c1nc(S(=O)(=O)Cc2ccccc2)ncc1Cl`, the outcome was inactive.
For the compound `COCCN(C(=O)c1ccccc1)c1nc(-c2ccc(OC)cc2)cs1`, the call was inactive and the cell number change is -13.2%.
As to `CSC1=NCCN1S(=O)(=O)c1ccc2ccccc2c1`, the “lipid storage change, negative = inhibition” value was 3.31% (inactive) and the cell number change is 1.31%.
As to `O=C(CCl)N1N=C(c2ccco2)CC1c1cccs1` (stereo not drawn), the Potency was 23.1 µM (active) and the cell number change was -16%.
Consider `Cc1nc2nc(SCc3ccccc3)[nH]n2c(=O)c1CCC(C)C`, for which the “lipid storage change, negative = inhibition” value is -19.4% (inactive) and the cell number change was determined as 19.7%.
